# Results taken from paper PMC4336329 (PLoS ONE, 2015).
# The whole screen tested about 310,000 compounds, of which about 14,000 (4.5%) showed an effect of 50% or more. Effects have a minus sign here. The entries come from a sample that favours strong results as a whole.
# Molecular target: human ether-à-go-go-related gene (hERG) potassium channel (human, UniProt Q12809)
# Experiment: primary screen, population patch clamp on CHO cells stably expressing hERG; higher = less effect of the substance
# 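Note: peak tail current of the secondary pulse compared with the same well before compound.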
# Chain of human ether-à-go-go-related gene (hERG) potassium channel (Q12809 whole entry, looked up): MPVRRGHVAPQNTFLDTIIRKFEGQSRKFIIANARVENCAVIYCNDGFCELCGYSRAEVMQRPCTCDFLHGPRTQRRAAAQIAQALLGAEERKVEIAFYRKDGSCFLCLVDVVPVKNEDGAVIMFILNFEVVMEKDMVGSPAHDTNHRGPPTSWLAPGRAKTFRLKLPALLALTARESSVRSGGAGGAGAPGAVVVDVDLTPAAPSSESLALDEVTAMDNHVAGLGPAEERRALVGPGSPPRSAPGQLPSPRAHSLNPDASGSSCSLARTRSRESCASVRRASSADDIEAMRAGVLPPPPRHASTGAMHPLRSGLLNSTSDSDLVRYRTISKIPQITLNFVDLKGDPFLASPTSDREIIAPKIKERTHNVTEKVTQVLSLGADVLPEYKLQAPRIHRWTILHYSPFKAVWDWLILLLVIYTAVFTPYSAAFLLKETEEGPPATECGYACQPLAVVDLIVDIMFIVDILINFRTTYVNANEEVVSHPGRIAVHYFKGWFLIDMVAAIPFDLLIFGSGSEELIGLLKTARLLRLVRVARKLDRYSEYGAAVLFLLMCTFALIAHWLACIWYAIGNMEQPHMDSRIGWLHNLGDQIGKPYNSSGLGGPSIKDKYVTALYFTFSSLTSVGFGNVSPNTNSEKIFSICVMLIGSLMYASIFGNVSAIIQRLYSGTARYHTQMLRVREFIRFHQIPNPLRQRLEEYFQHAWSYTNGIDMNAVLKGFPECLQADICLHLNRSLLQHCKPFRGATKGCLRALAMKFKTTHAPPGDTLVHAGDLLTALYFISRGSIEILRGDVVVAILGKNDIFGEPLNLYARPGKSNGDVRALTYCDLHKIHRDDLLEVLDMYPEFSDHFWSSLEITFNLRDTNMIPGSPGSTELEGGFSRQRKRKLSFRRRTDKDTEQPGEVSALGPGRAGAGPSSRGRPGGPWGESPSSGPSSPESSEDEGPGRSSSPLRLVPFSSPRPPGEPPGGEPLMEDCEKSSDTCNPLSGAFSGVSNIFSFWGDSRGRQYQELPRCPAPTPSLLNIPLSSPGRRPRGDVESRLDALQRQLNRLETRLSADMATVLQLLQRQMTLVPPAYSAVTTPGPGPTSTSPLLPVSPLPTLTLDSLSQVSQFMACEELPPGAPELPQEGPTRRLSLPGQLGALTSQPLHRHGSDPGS
row,SMILES,"hERG current change (%, negative = inhibition) at 10uM [%]"
1,Cc1ccc(F)c(NC(=O)c2c(-c3ccccc3)noc2C)c1,7.17
2,CCOc1ccc(C(c2nnnn2C(C)(C)C)N2CCN(C(=O)c3ccco3)CC2)cc1 (stereo not shown),-69.3
3,Cc1cc(OCC(=O)NCCCn2ccnc2)c2c(C)cc(=O)oc2c1,-22.5
4,CC1CCCN(CC(=O)N2c3ccccc3Sc3ccccc32)C1 (stereo not shown),1.98
5,Nn1c(Cc2cccc3ccccc23)nnc1SCC(=O)N1CC(=O)Nc2ccccc21,7.01
6,CC(=O)N1CCc2cc(S(=O)(=O)NC(CC(C)C)C(=O)N3CCCC3)ccc21 (stereo not shown),-20.2
7,FC(F)Oc1ccc(NC(=S)N2CCN(Cc3ccccc3)CC2)cc1,-56
8,CC(C)[NH+]1CCC2(CC1)C(C#N)=C(N)NC([S-])=C2C#N,-4.59
9,CC1(C)Cc2c(cnn2-c2ccccc2)C(NC(=O)CCN2CCCC2=O)C1 (stereo not shown),6.21
10,CCN1CCN(c2ccc(NC(=O)c3ccccc3F)cc2Cl)CC1,-70.1
11,CN(CCOc1ccc(Cl)cc1)CC(=O)Nc1ccc(OC(F)(F)F)cc1,8.27
12,c1csc(-c2nnc(N3CCOCC3)c3ccccc23)c1,-32.1
13,COc1ccc(OCCOCC(O)CN2CCOCC2)cc1.Cl (stereo not shown),4.55
14,Oc1c(C(c2cccs2)N2CCN(c3ccccc3)CC2)ccc2cccnc12 (stereo not shown),7.17
15,O=C(NCCN1CCc2ccccc2C1)Nc1ccc(F)cc1,-37.5
16,Cc1cc(-c2nnc(SCC(=O)Nc3ccccc3F)n2N)n[nH]1,13.8
17,COc1cc2c3c(c1OC)C1(C=CC(=NO)C=C1)CC3N(C(C)=O)CC2 (stereo not shown),13.8
18,COc1cccc(-c2cnc(NCc3cc(Cl)ccc3O)n2C)c1.O=C(O)C(=O)O,-24.1
19,Cc1cc(=O)oc(C)c1C(=O)NCCN(C)Cc1ccccc1,8.33
20,COc1ccc(OCC(=O)N2CCC(Cc3ccccc3)CC2)cc1,-36

row,SMILES,"hERG current change (%, negative = inhibition) at 10uM [%]"
1,CNC(=S)N(Cc1ccc(OC)cc1)Cc1cc2ccc(C)cc2[nH]c1=O,14
2,CN1C(=O)NC(c2ccccc2)(C(F)(F)F)S/C1=C(/C#N)c1nnc(N2CCOCC2)n1-c1ccccc1 (stereo not shown),-30.3
3,CCCCc1ccc(N2C(=NC(=O)C3CCCO3)SC3CS(=O)(=O)CC32)cc1 (stereo not shown),-56.5
4,Cc1ccc(C(=O)Nc2ccccc2N2CCN(C(=O)C(C)C)CC2)cc1C,-18.7
5,COc1ccc(CN2CCCC(CNC(=O)c3ccc(F)cc3)C2)cc1OC (stereo not shown),-70.6
6,Cc1ccc(CNC(=O)c2ccc(N3CCC4(CC3)CC(c3ccccc3)=NO4)c(NC(=O)c3ccco3)c2)cc1,6.09
7,CCc1ccc(NC(=O)NCC2CCN(Cc3cccc(Cl)c3)CC2)cc1,-82.9
8,CCc1ccc(NC(=O)CNS(=O)(=O)c2c(C)noc2C)cc1,-2.28
9,CC(=O)c1ccc(NC(=O)C2=CC(c3ccco3)=NS(=O)(=O)N2C)cc1,-7.75
10,COc1cc(C(=O)Nc2ccc(S(=O)(=O)Nc3nccc(C)n3)cc2)cc(OC)c1OC,12.9
11,O=C(OCCN1CCCCC1)c1ccc(O)cc1,-35.4
12,Cl.OC1(c2ccccc2)CCN(Cc2ccccc2)C2CCCCC21 (stereo not shown),-15.6
13,CC(C)(C)c1ccc(OCC(=O)N2CCN(c3ccccn3)CC2)cc1,-51.7
14,COC(=O)c1c(C(=O)OC)c(-c2ccc(F)cc2)n2c1CS(=O)C2 (stereo not shown),26.7
15,CC1(C)Cc2c(C#N)c(NCCc3ccccc3)nc(-c3ccco3)c2CO1,12.5
16,CC(C(=O)OCC(=O)Nc1ccc2c(c1)OCO2)N1C(=O)c2ccccc2C1=O (stereo not shown),-12.4
17,COc1cccc(CNCCc2cccc(F)c2)c1OC.O=C(O)C(=O)O,-5.22
18,Cc1cccc(C(=O)N2CC3(C)CC2CC(C)(C)C3)c1 (stereo not shown),0.368
19,CCCOc1ccc(/C=N/NC(=O)CN2CCCCC2)cc1,-49.7
20,CCN(CC)CCN(C(=O)CCS(=O)(=O)c1ccccc1)c1nc2cc3c(cc2s1)OCO3.Cl,-20.6

row,SMILES,"hERG current change (%, negative = inhibition) at 10uM [%]"
1,CCC(C)(C)n1nnnc1C(C(C)C)N1CCN(C(=O)c2ccco2)CC1 (stereo not shown),-29.7
2,CCOc1ccc(NC(=O)C(=O)NCC2CCCN2CC)cc1 (stereo not shown),-16.4
3,O=C(NCCN1CCN(C(=O)c2ccc(F)cc2)CC1)c1ccc(F)cc1,-70.1
4,CCOC(=O)C1CCCN(CC(O)COCc2ccc3c(c2)OCO3)C1 (stereo not shown),-23.5
5,O=C(Nc1ccc(C(F)(F)F)cc1)c1cc(-c2cccnc2)nc2ccc(Br)cc12,-16.2
6,CCc1cc(C(=O)NNC(=O)CCN2CCN(c3ccccc3)CC2)sc1C,11.8
7,CC1Cc2nc(SCC(=O)NCc3ccco3)n(-c3ccccc3)c(=O)c2S1 (stereo not shown),-33.5
8,CCN1CCc2nc(N)oc2CC1.Cl,1.67
9,CC(=O)c1cc(CN2CCC(n3nccc3NC(=O)c3ccccc3)CC2)cs1,-10.9
10,COc1ccc(C(=O)Nc2ccnn2C2CCN(Cc3ccccn3)CC2)cc1,5.54
11,CCOc1ccc(C2=CSC3=NCCN23)cc1[N+](=O)[O-],-75.5
12,CCCn1c(C)cs/c1=N\C(=S)Nc1ccccc1,12.8
13,COc1ccc(CCC(=O)N(c2nnc(-c3cccnc3)s2)C(C)C)cc1.Cl,-49.6
14,Cc1cc(C)c2oc(=O)cc(CN3CCN(Cc4ccccc4)CC3)c2c1,-33.2
15,Clc1ccc(C2=CSC3=NCCN23)c(Cl)c1.[Br-],-59.4
16,COc1cc(/C=C/c2cc[n+](C)cc2)ccc1OCC(=O)Nc1ccc(Cl)c(Cl)c1.[I-],-5.84
17,CN1CCN(c2ccc(NC(=O)c3cccc(OCc4ccccc4)c3)cc2)CC1,-8.95
18,Cc1ccc(NC(=O)C(C)Sc2nnc(-c3cccnc3)n2-c2ccccc2)cc1 (stereo not shown),-81.4
